Test results taken from PubChem BioAssay AID1159580 (chemical genetic matrix, 2015).
In all, about 5,500 compounds went through this assay and about 2,000 (36%) were called active. Inconclusive results (about 18%) are left out. No stated cut-off is given here; in the data, active means normalized growth mostly below about 0.91 (no sharp cut-off); inconclusive means no clear call, values can overlap the other calls; inactive means mostly above about 0.92. The list shows a part of the results.

Assay: chemical genetic growth profiling, strain panel (AID 1159580);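 further: tested at 20 µM; growth read once vehicle control cultures reached saturation at 30 °C; 1 = growth at the plate median or of vehicle wells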
Settings: growth OD

Measured: normalized growth

O=C(/C=C/c1ccccc1)c1ccc(O)cc1
active: S. cerevisiae deletion strains, locus YJR075W, strain HOC1, stronger effect = lower value 0.681 | S. cerevisiae deletion strains, locus YKL009W, strain mrt4, stronger effect = lower value 0.829 | S. cerevisiae deletion strains, locus YKL068W, stronger effect = lower value 0.912 | S. cerevisiae deletion strains, locus YKL085W, strain MDH1 (second series), stronger effect = lower value 0.923 | S. cerevisiae deletion strains, locus YKL085W, strain MDH1, stronger effect = lower value 0.923 | S. cerevisiae deletion strains, locus YKL160W, strain elf1, stronger effect = lower value 0.144 | S. cerevisiae deletion strains, locus YKR001C, strain vps1, stronger effect = lower value 0.299 | S. cerevisiae deletion strains, locus YKR026C, strain gcn3, stronger effect = lower value 0.292 | S. cerevisiae deletion strains, locus YKR091W, strain srl3, stronger effect = lower value 0.509 | S. cerevisiae deletion strains, locus YLL001W, strain dnm1, stronger effect = lower value 0.366 | S. cerevisiae deletion strains, locus YLL026W, stronger effect = lower value 0.173 | S. cerevisiae deletion strains, locus YLL041C, strain sdh2, stronger effect = lower value 0.218 | S. cerevisiae deletion strains, locus YLR027C, strain aat2, stronger effect = lower value 0.0836 | S. cerevisiae deletion strains, locus YLR039C, strain RIC1, stronger effect = lower value 0.202 | S. cerevisiae deletion strains, locus YLR058C, strain SHM2, stronger effect = lower value 0.765 | S. cerevisiae deletion strains, locus YLR102C, strain apc9, stronger effect = lower value 0.922 | S. cerevisiae deletion strains, locus YLR221C, strain rsa3, stronger effect = lower value 0.0804 | S. cerevisiae deletion strains, locus YLR258W, strain gsy2, stronger effect = lower value 0.237 | S. cerevisiae deletion strains, locus YLR262C, strain YPT6 (second series), stronger effect = lower value 0.17 | S. cerevisiae deletion strains, locus YLR262C, strain YPT6, stronger effect = lower value 0.248 | S. cerevisiae deletion strains, locus YLR268W, strain sec22, stronger effect = lower value 0.723 | S. cerevisiae deletion strains, locus YLR320W, strain mms22, stronger effect = lower value 0.0946 | S. cerevisiae deletion strains, locus YLR330W, strain CHS5, stronger effect = lower value 0.59 | S. cerevisiae deletion strains, locus YLR342W, strain FKS1 (second series), stronger effect = lower value 0.569 | S. cerevisiae deletion strains, locus YLR342W, strain FKS1, stronger effect = lower value 0.193 | S. cerevisiae deletion strains, locus YLR357W, strain rsc2, stronger effect = lower value 0.46 | S. cerevisiae deletion strains, locus YLR370C, strain arc18, stronger effect = lower value 0.447 | S. cerevisiae deletion strains, locus YLR371W, strain rom2, stronger effect = lower value 0.714 | S. cerevisiae deletion strains, locus YLR384C, strain iki3, stronger effect = lower value 0.462 | S. cerevisiae deletion strains, locus YLR418C, strain cdc73, stronger effect = lower value 0.301 | S. cerevisiae deletion strains, locus YML016C, strain PPZ1, stronger effect = lower value 0.896 | S. cerevisiae deletion strains, locus YML032C, strain rad52, stronger effect = lower value 0.814 | S. cerevisiae deletion strains, locus YML120C, strain ndi1, stronger effect = lower value 0.0894 | S. cerevisiae deletion strains, locus YML124C, strain tub3, stronger effect = lower value 0.913 | S. cerevisiae deletion strains, locus YMR058W, strain fet3, stronger effect = lower value 0.0951 | S. cerevisiae deletion strains, locus YMR078C, strain ctf18, stronger effect = lower value 0.676 | S. cerevisiae deletion strains, locus YMR125W, strain sto1, stronger effect = lower value 0.101 | S. cerevisiae deletion strains, locus YMR129W, stronger effect = lower value 0.222 | S. cerevisiae deletion strains, locus YMR205C, strain PFK2, stronger effect = lower value 0.124 | S. cerevisiae deletion strains, locus YMR223W, strain ubp8, stronger effect = lower value 0.852 | S. cerevisiae deletion strains, locus YMR231W, strain pep5, stronger effect = lower value 0.512 | S. cerevisiae deletion strains, locus YMR263W, strain SAP30, stronger effect = lower value 0.798 | S. cerevisiae deletion strains, locus YMR307W, strain GAS1, stronger effect = lower value 0.401 | S. cerevisiae deletion strains, locus YNL067W, strain RPL9B, stronger effect = lower value 0.719 | S. cerevisiae deletion strains, locus YNL071W, strain lat1, stronger effect = lower value 0.0619 | S. cerevisiae deletion strains, locus YNL128W, strain TEP1, stronger effect = lower value 0.734 | S. cerevisiae deletion strains, locus YNL153C, strain GIM3, stronger effect = lower value 0.492 | S. cerevisiae deletion strains, locus YNL209W, strain ssb2, stronger effect = lower value 0.593 | S. cerevisiae deletion strains, locus YNL233W, strain BNI4, stronger effect = lower value 0.621 | S. cerevisiae deletion strains, locus YNL248C, strain rpa49, stronger effect = lower value 0.0935 | S. cerevisiae deletion strains, locus YNL271C, strain bni1, stronger effect = lower value 0.878 | S. cerevisiae deletion strains, locus YNL298W, strain CLA4, stronger effect = lower value 0.824 | S. cerevisiae deletion strains, locus YNL307C, strain MCK1, stronger effect = lower value 0.162 | S. cerevisiae deletion strains, locus YNL322C, strain KRE1 (second series), stronger effect = lower value 0.231 | S. cerevisiae deletion strains, locus YNL322C, strain KRE1, stronger effect = lower value 0.77 | S. cerevisiae deletion strains, locus YNR049C, strain mso1, stronger effect = lower value 0.454 | S. cerevisiae deletion strains, locus YNR052C, strain pop2, stronger effect = lower value 0.866 | S. cerevisiae deletion strains, locus YOL006C, strain TOP1, stronger effect = lower value 0.347 | S. cerevisiae deletion strains, locus YOL147C, strain pex11, stronger effect = lower value 0.706 | S. cerevisiae deletion strains, locus YOR001W, strain rrp6, stronger effect = lower value 0.189 | S. cerevisiae deletion strains, locus YOR061W, strain CKA2, stronger effect = lower value 0.877 | S. cerevisiae deletion strains, locus YOR069W, strain VPS5, stronger effect = lower value 0.827 | S. cerevisiae deletion strains, locus YOR070C, strain gyp1, stronger effect = lower value 0.26 | S. cerevisiae deletion strains, locus YOR080W, strain dia2, stronger effect = lower value 0.514 | S. cerevisiae deletion strains, locus YOR083W, strain WHI5, stronger effect = lower value 0.312 | S. cerevisiae deletion strains, locus YOR106W, strain vam3, stronger effect = lower value 0.241 | S. cerevisiae deletion strains, locus YOR136W, strain idh2, stronger effect = lower value 0.914 | S. cerevisiae deletion strains, locus YOR144C, strain elg1, stronger effect = lower value 0.88 | S. cerevisiae deletion strains, locus YOR184W, strain ser1, stronger effect = lower value 0.459 | S. cerevisiae deletion strains, locus YOR265W, strain rbl2, stronger effect = lower value 0.295 | S. cerevisiae deletion strains, locus YOR270C, strain vph1, stronger effect = lower value 0.143 | S. cerevisiae deletion strains, locus YOR290C, strain snf2, stronger effect = lower value 0.14 | S. cerevisiae deletion strains, locus YOR316C, strain cot1, stronger effect = lower value 0.917 | S. cerevisiae deletion strains, locus YPL051W, strain arl3, stronger effect = lower value 0.213 | S. cerevisiae deletion strains, locus YPL055C, strain LGE1, stronger effect = lower value 0.558 | S. cerevisiae deletion strains, locus YPL078C, strain atp4, stronger effect = lower value 0.209 | S. cerevisiae deletion strains, locus YPL106C, strain sse1, stronger effect = lower value 0.503 | S. cerevisiae deletion strains, locus YPL240C, strain hsp82, stronger effect = lower value 0.149 | S. cerevisiae deletion strains, locus YPL241C, strain CIN2, stronger effect = lower value 0.763 | S. cerevisiae deletion strains, locus YPR119W, strain clb2, stronger effect = lower value 0.905 | S. cerevisiae deletion strains, locus YPR141C, strain kar3, stronger effect = lower value 0.907 | S. cerevisiae deletion strains, locus YPR163C, strain tif3, stronger effect = lower value 0.369 | S. cerevisiae deletion strains, locus YPR167C, strain met16, stronger effect = lower value 0.898 | S. cerevisiae deletion strains, strain wtn01, stronger effect = lower value 0.78 | S. cerevisiae strains, strain wild type, stronger effect = lower value 0.518
inactive: S. cerevisiae deletion strains, locus YLR113W, strain HOG1, stronger effect = lower value 0.964 | S. cerevisiae deletion strains, locus YNL183C, strain NPR1, stronger effect = lower value 0.901 | S. cerevisiae deletion strains, locus YNL250W, strain rad50, stronger effect = lower value 0.924 | S. cerevisiae deletion strains, locus YOL012C, strain htz1 0.327 | S. cerevisiae deletion strains, locus YOR231W, strain MKK1, stronger effect = lower value 0.948 | S. cerevisiae deletion strains, locus YPL256C, strain CLN2, stronger effect = lower value 0.978
